# Results: PubChem BioAssay (NCI)
# Compounds without any hit were thinned out: in the full panel of roughly 83,000, 20% have a hit.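 The endpoint reported here, percent growth, reads 100 for growth as untreated, 0 for no net growth and -100 for all cells dead.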 Unmarked numbers belong to inactive results. Activity calls are given as the source filed them. The calls were made as follows: active = growth percent below 10; inactive = the rest.
# Assays:
# Test in all cases: NCI-60 one-dose screen, 48 h (100 = growth as untreated, 0 = no growth, -100 = all killed)
# Conditions in all cases: 10 µM unless noted
# [1] = system: T-47D breast
# [2] = system: BT-549 breast
# [3] = system: MDA-MB-435 melanoma
# [4] = system: SW-620 colon
# [5] = system: MCF7 breast
# [6] = system: HCT-116 colon
# [7] = system: KM12 colon
# [8] = system: HCC-2998 colon
SMILES,growth [1],growth [2],growth [3],growth [4],growth [5],growth [6],growth [7],growth [8]
Cc1cc(C)c2c(-c3nnc(N)s3)cc(=O)oc2c1,99.6%,98.8%,94.3%,98.2%,92.2%,102%,98.8%,–
c1csc(-c2c3ccc(=[N+]4CCCCC4)cc-3oc3cc(N4CCCCC4)ccc23)c1,-60.7% (active),–,-46.5% (active),-76% (active),-57.2% (active),-97.1% (active),-92.9% (active),-94.2% (active)
CS(=O)(=O)c1ccc(Nc2nc(N[C@H]3CCCC[C@H]3N)nc3cc[nH]c(=O)c23)cc1,-3.45% (active),–,-4.07% (active),6.42% (active),5.47% (active),-2.19% (active),0.908% (active),-13.1% (active)
COc1c(CCC[P+](c2ccccc2)(c2ccccc2)c2ccccc2)cc2c(c1OC)OCO2,2.54% (active),11.5%,2.57% (active),13.1%,2.19% (active),5.97% (active),4.98% (active),–
CC(C)C(NC(=O)C1(NC(=O)OCc2ccccc2)CCCC1)C(=O)O (configuration not stated),103%,83.7%,109%,96.9%,105%,97.6%,111%,–
c1coc(-c2c3ccc(=[N+]4CCCCC4)cc-3oc3cc(N4CCCCC4)ccc23)c1,-50.4% (active),-82.8% (active),-68.1% (active),-80% (active),-69.7% (active),-95.2% (active),-93.3% (active),–
N#CC1=C(c2ccc(Br)cc2)NC(SCC(=O)c2ccc(Br)cc2)NC1=O (configuration not stated),–,99.1%,103%,101%,101%,96.5%,101%,106%
N#C/C(=C\c1ccc(-c2ccccc2F)o1)c1nc(-c2ccco2)cs1,14.5%,–,101%,96.1%,37.7%,93%,63.9%,67.8%
COc1ccc2c(c1)C(=O)/C(=C/c1cccc(OCC(=O)Nc3nc(C)c(C)s3)c1)O2,-6.43% (active),-81.9% (active),15.3%,-76.9% (active),40.5%,-96.5% (active),9.4% (active),–
COc1ccc(-c2ccc3c(c2)sc2nc(-c4ccc(F)cc4)cn23)cc1,55.1%,105%,74.3%,98.8%,33.3%,42.3%,64.8%,–
O=S(=O)(O)c1ccc(N/N=C/c2ccccc2Cl)cc1,106%,–,102%,108%,99.2%,104%,116%,–
O=C1CCC2=C3C4CCCCC4C(=O)C4CCCC(OC2C1)C34 (configuration not stated),46.4%,7.09% (active),-68% (active),4.34% (active),12.8%,-7.43% (active),-2.73% (active),–
O=C(CCCCCCSc1nc(-c2ccccc2)cc(-c2ccc(Cl)cc2)n1)NO,-13.7% (active),–,19.4%,11.9%,15.9%,6.79% (active),31.4%,51.8%
CC(C)CCC[C@@H](C)[C@H]1CC[C@H]2[C@@H](Nc3ccc(O)cc3)CCC[C@]12C,-15.8% (active),113%,100%,114%,56.1%,84.8%,87.9%,–
CC1(C)CC(=O)C2=C(C1)N(c1ccc(OC(F)(F)F)cc1)C(N)=C(C#N)C2c1ccc(Cl)cc1 (configuration not stated),79.1%,109%,93.1%,101%,86%,68.4%,86.9%,–
NS(=O)(=O)c1ccc(-n2nc(C(=O)N/N=C\c3ccc(F)cc3)cc2-c2ccc(Cl)cc2)cc1,79.5%,–,94.3%,95.8%,81.3%,98%,96.9%,98%
COc1ccccc1N1C(=O)/C(=C/C2=Cc3ccccc3OC2)SC1=S,89.7%,–,97.8%,95.4%,95.5%,84.9%,99.6%,102%
COc1ccc(-c2[nH]c(=S)n(C(CC3(C)NCC(=O)N3n3c(-c4ccccc4)cc(C)nc3=S)c3ccc(OC)cc3)c(=O)c2Br)cc1 (configuration not stated),22.8%,–,57.4%,37.2%,16.5%,21.8%,37%,61.2%

SMILES,growth [1],growth [2],growth [3],growth [4],growth [5],growth [6],growth [7],growth [8]
Cc1ccc(C2SCC(=O)N2Cc2ccccc2)cc1 (configuration not stated),95.2%,99%,95.4%,107%,–,94.2%,102%,90.7%
Cc1ccc(S(=O)(=O)n2cc(CNc3ccc(N4CCOCC4=O)cc3)c3ccccc32)cc1,56.9%,–,97%,78.7%,61.9%,76.8%,96.7%,97.8%
Cn1c(=O)c2c(nc(Cl)n2CCl)n(C)c1=O,–,61.8%,43.5%,45.9%,84.4%,95.9%,116%,–
OC(COc1ccccc1Cl)COc1ccccc1Cl,–,86.6%,94.8%,97.9%,94.8%,90.9%,99.2%,–
O=Cc1ccc(O)c2ncccc12,–,-1.72% (active),60.3%,21.5%,7.29% (active),-7.5% (active),69.6%,–
O=C(/C=C/c1c(Cl)nc2sccn12)c1nccs1,–,109%,91.9%,77.8%,76.2%,81.1%,89.7%,102%
O=C1/C(=C\c2cccnc2)SC(=S)N1CCc1ccc(O)cc1,–,72.2%,22.4%,44.4%,30.3%,15%,-3.09% (active),72.1%
CNC(=O)c1cc(Oc2cccc3nc(Nc4ccc(F)c(Cl)c4)ccc23)ccn1,–,62.9%,60.5%,20.3%,35.1%,17.6%,63.5%,101%
COCN1CCC2N(COC)CCC3N(COC)CCC1N23 (configuration not stated),–,108%,110%,114%,99.4%,101%,106%,100%
Cc1ccc(N(C(=O)CCc2c[nH]c3ccccc23)[C@H](C(=O)Nc2ccc(Cl)cc2)c2cccc([N+](=O)[O-])c2)cc1,–,69.7%,81.3%,69.1%,90.1%,79.8%,60.6%,87.8%
O=C(Nc1cccc(Cl)c1)c1cc(N=Nc2ccc([N+](=O)[O-])cc2Cl)ccc1O,–,81%,90.5%,86.1%,32%,52.9%,93.7%,45.8%
CCN(CCNc1ccc(C)c2sc3ccccc3c(=O)c12)CC(C)(C)O,–,93.4%,79%,73.6%,81.8%,60%,48.3%,–
COc1cc(-c2nc(N3CCN(C)CC3)c3ccccc3n2)cc(OC)c1OC,–,84.7%,0% (active),53.3%,29.5%,31.9%,53.4%,88.4%
O=[N+]([O-])c1ccc(OCCO)cc1,–,109%,105%,101%,94.3%,103%,106%,113%
CCN(CC)CCn1nc2c3c(cccc3c1=O)-c1ccccc1-2,–,59.3%,39.7%,14.3%,4.36% (active),16.3%,34%,34.7%
COc1ccc(-c2csc(C3=C(O)CN(CCCN4CCCC4=O)C3=N)n2)cc1OC,–,100%,116%,103%,109%,88.7%,104%,98.3%
COc1ccc(-c2csc(C3=C(O)CN(C(C)C)C3=N)n2)cc1OC,–,112%,116%,104%,129%,96.3%,99.6%,116%
CNS(=O)(=O)c1n[nH]nc1-c1cc(C(C)(C)C)c(O)c(C(C)(C)C)c1,–,101%,106%,109%,93.8%,94.6%,105%,105%
